# Source: PubChem
# CDC25B-CDK2 inh: human CDC25B-CDK2/CyclinA binding inhibition; P30305+P24941; HTRF CDC25B-CDK2/CyclinA binding, anti-His/anti-Flag; hits give high values; z-score (test concentration not listed); hit rate 0.72% among 94,000; AID 1259370; in the data active = z-score above about 3.2
# TAR Tat displ: HIV-1 TAR-Tat binding disruption | z-score (concentration not given with the values) | HIV-1 TAR RNA, Tat peptide displacement FRET; hits give high values | hit rate 0.6% among 100,000 | AID 1259389; active = z-score of 3 or more in at least 2 runs
# Active calls of the source: *; · = not tested or not shown. Only some compounds are listed: those with a hit (about 0.93% of all), similar ones and a draw of the others.
SMILES,CDC25B-CDK2 inh,TAR Tat displ
CC(C)c1ccc(NC(=O)[C@@H]2[C@@H]3C(=O)O[C@@H]4C(Cl)[C@H]2C[C@H]34)cc1 (some centres not stated),·,1.4
Cc1cccc(N2CSC3=C(C#N)C(c4ccc(C)o4)CC(=O)N3C2)c1 (configuration not stated),-0.48,-1
CCOC(=O)c1cc(=O)c2ccc(O)cc2o1,0.08,·
O=C(CSc1nc2ccccc2c(=O)[nH]1)NCc1ccc2c(c1)OCO2,·,14*
COc1cc(O)c2c(c1)C(=O)c1cc(C)cc(O)c1C2=O,·,1.8
Oc1ccc(-c2csc(Nc3ncccn3)n2)cc1O,-6.2,·
NNC(=O)Cc1csc(-c2cccc(-n3cccc3)c2)n1,17*,·
O=C(O)c1ccc(Cl)c(-n2cnc3cccnc32)c1,-0.32,-0.25
Cc1c(C(=O)Cn2ccnc2)sc2ccc(Cl)cc12,14*,·
O=C(Cc1ccccc1)Nc1nn2c(-c3ccco3)nnc2s1,-1.2,-1.4
COc1cnc(CSc2nnc(C)s2)cc1OCC(=O)Nc1cc(C)on1,·,0.66
CCOC(=O)c1nc2ccccc2n(C)c1=O,23*,-1.3
COc1ccc(Cl)c(Cn2c(NCCN)nc3c2c(=O)n(C)c(=O)n3C)c1,4.6,3.6*
Cc1ccc(Nc2c(-c3ccc(C(C)C)cc3)c(=O)c2=O)cc1C,·,1.7
CCCCN1CC(c2nc3ccccc3n2CCCOc2cccc(OC)c2)CC1=O (configuration not stated),-1.5,-0.08
CC(=O)Nc1nc2c(s1)Cc1ccccc1-2,18*,·
Cn1c(C(F)(F)F)nnc1S(=O)(=O)Cc1ccc(-c2csnn2)cc1,16*,·
O=C(Cn1cnc(S(=O)(=O)N2CCCC2)c1)NCCC1=CCCCC1,·,0.5
COc1ccc(SCc2cc(=O)n3ccsc3n2)cc1,-0.96,0.47
O=C(C1CCC(=O)N1C1CCCC1)N1CCNc2ccccc2C1 (configuration not stated),-0.19,0.41
Cc1nnc(NC(=O)c2cc(-c3ccc(Cl)cc3)nc3ccccc23)s1,-4.8,·
c1ccc(-c2nnc3sc(C4COc5ccccc5O4)nn23)cc1 (configuration not stated),-1.1,2.7
COc1cccc(NC(=O)Nc2nnc(Cc3ccc([N+](=O)[O-])cc3)s2)c1,-1.9,·
O=C(Cn1nc2c3sccc3ncn2c1=O)Nc1ccc2c(c1)OCCO2,·,0.47
O=C(O[C@@H]1Cc2c(O)cc(O)cc2O[C@@H]1c1cc(=O)c(O)c2c(O)c(O)cc([C@H]3Oc4cc(O)cc(O)c4C[C@H]3O)c2c1)c1cc(O)c(O)c(O)c1,·,30*
SMILES,CDC25B-CDK2 inh,TAR Tat displ
Cc1c(C(=O)O)sc2ncnc(Nc3ccccc3)c12,·,-8.3
Clc1ccccc1-n1ncc2c1ncn1nc(-c3ccccc3)nc21,-2.4,6.9*
O=c1[nH]nc2c3cc(F)ccc3n(Cc3ccccc3)cc1-2,-1.1,3.2*
C#CC[n+]1cccc2cc(O)ccc21,5.2*,·
Cc1cc(N2CCN(c3ccccc3F)CC2)n2nc(Cc3cccc(F)c3)nc2n1,·,0.24
CC(=O)OCCNc1cc(N2CCCC(C)C2)c2noc3c2c1C(=O)c1ccccc1-3 (configuration not stated),-0.95,2.8
CC(C)(C)NC(=S)Nc1ccc(C(F)(F)F)cc1[N+](=O)[O-],-2.3,·
COCCNC(=O)CCc1nc2sc3c(c2c(=O)[nH]1)CCCCC3,·,0.44
COc1ccc(Oc2nc(N3CCCC3)c(Cl)c3c2N(CC2CCCO2)CCS3(=O)=O)cc1 (configuration not stated),9.4*,-1.2
Cc1c(C(=O)N2CCN(c3ccccn3)CC2)sc2ncn(CC(=O)N3CCC(C)CC3)c(=O)c12,·,0.43
O=C(O)c1cc(=O)c(O)c2c(O)c(O)ccc2c1,·,25*
Oc1c(CN2CCN(Cc3ccc4cccnc4c3O)CC2)ccc2cccnc12,-4.2,9.4*
Cc1c(C(=O)O)c(O)cc2c1C(=O)c1c(O)c([C@H]3O[C@H](CO)[C@@H](O)[C@H](O)[C@H]3O)c(O)c(O)c1C2=O,·,8.5*
COc1ccc(CN2C(=O)c3cccnc3C2=O)cc1S(=O)(=O)N1CCSc2ccccc21,·,1.1
COc1ccc(N2CSC3=C(C#N)C(c4cccc(OC)c4OC)CC(=O)N3C2)c(OC)c1 (configuration not stated),5.7*,-0.92
O=C(NC1CCSC1=O)c1cccc(C(=O)NC2CCSC2=O)c1 (configuration not stated),-0.45,26*
CCNc1cc(N2CCCC(C)C2)c2noc3c2c1C(=O)c1ccccc1-3 (configuration not stated),-0.57,4.5*
CCOC(=O)C1CCN(c2ccc(C#N)cc2)CC1,0.25,·
Cc1cccc(-n2nnc(-c3nc(-c4ccccc4F)no3)c2N)c1,·,0.2
Cn1c(C(=O)N2CCN(C(=O)c3ccco3)CC2)cc2c(=O)[nH]c3ccccc3c21,18*,0.35
CCCOc1ccc(C2c3c(-c4ccccc4O)n[nH]c3C(=O)N2CC2CCCO2)cc1OCC (configuration not stated),0.45,0.86
Cn1ncc2c(NCCc3cccs3)nc(N3CCCCC3)nc21,·,0.79
CN(Cc1ccccc1)c1ncnc2onc(-c3ccc(Cl)cc3)c12,1.7,1.8
COCCNc1ncnc2sc(C(=O)O)c(C)c12,·,2.5
O=C1CCCc2oc3c(cc(NS(=O)(=O)c4cccc([N+](=O)[O-])c4)c4ccccc43)c21,-0.92,·
SMILES,CDC25B-CDK2 inh,TAR Tat displ
O=C(CSc1nnnn1-c1ccccc1)Nc1ncc2c(n1)CC(c1ccco1)CC2=O (configuration not stated),15*,-4.7
Nc1ccccc1SCc1cc(=O)n2nc(C3CCCCC3)sc2n1,·,2.4
Cn1cc([N+](=O)[O-])c(C(=O)n2cc(Br)cn2)n1,-0.9,·
CN(C)S(=O)(=O)N(CC(=O)N1CCc2ccccc2C1)c1ccccc1,-1.7,11*
CCOC(=O)c1c[nH]n2c(=O)c3c(nc12)CCNC3,-0.66,2.8
O=C(NCCc1cnc[nH]1)c1cnc2sc(N3CCCC3)nn2c1=O,-0.57,0.89
CCn1c2ccccc2c2cc(CN3CCN(Cc4cccc([N+](=O)[O-])c4)CC3)ccc21,2.7,·
CC(=O)N1CCOc2ccc(S(=O)(=O)N3CCC(C(=O)NC4CCC(C)CC4)CC3)cc21 (configuration not stated),·,3.6
O=c1[nH]c(SCc2ccccc2F)nc2c1CCC2,-1.7,0.61
C=CCOc1ccc(C2c3c(oc4ccccc4c3=O)C(=O)N2Cc2ccc3c(c2)OCO3)cc1OC (configuration not stated),-0.63,-0.76
COc1ccc(Nc2ncnc3sc(C(=O)O)c(C)c23)cc1OC,·,35*
Cn1c(=O)c2cc(C(=O)NC3CCCC3)sc2c2ccccc21,3*,-0.7
O=C(CSc1nc2ccccc2c(=O)[nH]1)Nc1cccc(Cl)c1,·,1.8
O=C1c2ccccc2C(=O)N1CN1CCN(c2ccc(C(F)(F)F)cc2[N+](=O)[O-])CC1,-1.2,·
